Set-up in all cases: scale not given: direction of the effect not stated beside the values
Assay [1] deals with Protein translocase subunit SecA (Escherichia coli (strain K12)) (UniProt P10408). In words: Assay to Identify E. coli SecA ATPase Inhibitors. The note with it: 30 µM. The format is functional.
Assay [2] addresses T1, Ubiquitin-activating enzyme e1, putative (Leishmania donovani (strain BPK282A1)) (UniProt E9BSI1).
T1 sequence (whole entry): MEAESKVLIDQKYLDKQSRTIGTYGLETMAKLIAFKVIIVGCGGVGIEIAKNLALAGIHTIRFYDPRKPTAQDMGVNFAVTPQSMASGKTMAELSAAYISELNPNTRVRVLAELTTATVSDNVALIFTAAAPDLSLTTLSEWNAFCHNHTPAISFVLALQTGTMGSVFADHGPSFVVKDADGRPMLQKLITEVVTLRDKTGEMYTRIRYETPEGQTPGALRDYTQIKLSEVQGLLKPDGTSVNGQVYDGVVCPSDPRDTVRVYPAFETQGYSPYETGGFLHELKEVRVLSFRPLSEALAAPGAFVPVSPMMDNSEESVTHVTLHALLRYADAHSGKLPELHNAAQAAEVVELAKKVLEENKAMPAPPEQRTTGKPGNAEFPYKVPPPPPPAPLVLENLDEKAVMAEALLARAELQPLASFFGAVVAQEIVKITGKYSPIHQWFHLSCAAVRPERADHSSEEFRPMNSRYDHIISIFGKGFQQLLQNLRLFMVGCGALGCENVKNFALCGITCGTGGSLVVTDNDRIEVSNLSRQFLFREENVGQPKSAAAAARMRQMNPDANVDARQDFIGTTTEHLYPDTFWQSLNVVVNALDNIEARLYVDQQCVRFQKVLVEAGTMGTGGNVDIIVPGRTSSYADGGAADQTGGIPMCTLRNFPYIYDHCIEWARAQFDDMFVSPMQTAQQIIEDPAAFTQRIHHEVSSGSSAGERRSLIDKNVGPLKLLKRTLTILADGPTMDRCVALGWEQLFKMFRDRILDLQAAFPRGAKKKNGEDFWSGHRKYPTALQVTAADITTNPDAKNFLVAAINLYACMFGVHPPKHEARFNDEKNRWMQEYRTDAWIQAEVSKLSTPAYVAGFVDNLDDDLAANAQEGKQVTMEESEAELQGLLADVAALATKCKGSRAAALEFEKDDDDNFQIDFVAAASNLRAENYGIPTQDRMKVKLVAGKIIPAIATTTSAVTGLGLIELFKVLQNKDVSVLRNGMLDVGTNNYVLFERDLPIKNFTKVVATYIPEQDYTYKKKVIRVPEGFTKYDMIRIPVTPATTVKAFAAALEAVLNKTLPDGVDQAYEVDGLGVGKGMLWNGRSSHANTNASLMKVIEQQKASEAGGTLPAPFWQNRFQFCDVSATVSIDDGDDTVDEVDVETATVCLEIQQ
In words: Leishmania donovani Ubiquitin Activating Enzyme (LdE1). Conditions: 30 µM. It is filed as functional.

Assay [3] addresses AMP-activated protein kinase, AMPK (Homo sapiens) (UniProt P54646+O43741+P54619+Q9UGJ0+Q9Y478+Q13131+Q9UGI9). Briefly: AMP-dependent Kinase enzyme assay. An in vitro enzyme assay that detects ADP turnover that is directly proportional to AMPK activity. This uses naive AMPK that is activated during the assay with MK-8722. The format is functional. The note with it: 30 µM.
Assay [4] has as its target Sialic acid-binding Ig-like lectin 9 (Homo sapiens) (UniProt Q9Y336). In words: Hs-Siglec9 ALPHAscreen SOP 20170721. Conditions: 10 µM. For orientation: Alpha assays give light when donor and acceptor beads are brought close together.
The test system of assay [5] is Trypanosoma cruzi. In words: Trypanosoma cruzi phosphomannomutase and mannose-1-phosphate guanylyltransferase assay. It is filed as functional. Conditions: 10 µM.
In assay [6] the target is T2, Arginase-2, mitochondrial (Homo sapiens) (UniProt P78540).
T2 sequence (whole entry): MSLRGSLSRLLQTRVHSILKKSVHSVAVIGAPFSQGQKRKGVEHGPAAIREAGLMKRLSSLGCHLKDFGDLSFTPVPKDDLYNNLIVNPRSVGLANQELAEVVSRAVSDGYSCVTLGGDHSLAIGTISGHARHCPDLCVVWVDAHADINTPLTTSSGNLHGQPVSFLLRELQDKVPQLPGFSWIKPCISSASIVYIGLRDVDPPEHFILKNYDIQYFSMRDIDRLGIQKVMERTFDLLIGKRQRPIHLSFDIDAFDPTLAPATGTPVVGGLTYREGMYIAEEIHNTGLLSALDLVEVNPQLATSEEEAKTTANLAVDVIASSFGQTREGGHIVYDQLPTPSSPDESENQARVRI
In words: in vitro enzyme assay to detect the production of urea directly proportional to the activity of Arginase II. Note: in the data most compounds retested in dose-response had high values. It is filed as functional. Conditions: 33.3 µM.

The target of assay [7] is T3, Proteasome subunit beta (Trypanosoma cruzi) (UniProt O96673).
T3 sequence (whole entry): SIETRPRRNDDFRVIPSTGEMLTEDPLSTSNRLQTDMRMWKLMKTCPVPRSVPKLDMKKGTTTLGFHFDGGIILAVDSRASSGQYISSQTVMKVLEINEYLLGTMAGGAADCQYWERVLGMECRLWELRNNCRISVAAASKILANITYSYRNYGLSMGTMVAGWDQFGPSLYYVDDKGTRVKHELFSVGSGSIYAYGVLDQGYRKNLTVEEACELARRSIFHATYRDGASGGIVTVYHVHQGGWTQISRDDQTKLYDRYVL
In words: Trypanosoma cruzi proteasome chymotrypsin-like activity (TcProtChymo) assay. Note: in the data most compounds retested in dose-response had high values. The note with it: 9.37 µM. It is filed as functional.

For assay [8], the species on record is Homo sapiens. Briefly: To identify inhibition of the IFN signalling (Jak-Stat) pathway via expression of an eGFP reporter gene under the control of an IFN-stimulated response element (ISRE) containing MxA promoter. It is filed as functional. The note with it: 30 µM. In general terms: In a reporter assay the amount or activity of a reporter protein is the signal.

For assay [9], the target named is T4, Tyrosyl-tRNA synthetase, putative (Trypanosoma cruzi (strain CL Brener)) (UniProt Q4DSP6).
T4 sequence (whole entry): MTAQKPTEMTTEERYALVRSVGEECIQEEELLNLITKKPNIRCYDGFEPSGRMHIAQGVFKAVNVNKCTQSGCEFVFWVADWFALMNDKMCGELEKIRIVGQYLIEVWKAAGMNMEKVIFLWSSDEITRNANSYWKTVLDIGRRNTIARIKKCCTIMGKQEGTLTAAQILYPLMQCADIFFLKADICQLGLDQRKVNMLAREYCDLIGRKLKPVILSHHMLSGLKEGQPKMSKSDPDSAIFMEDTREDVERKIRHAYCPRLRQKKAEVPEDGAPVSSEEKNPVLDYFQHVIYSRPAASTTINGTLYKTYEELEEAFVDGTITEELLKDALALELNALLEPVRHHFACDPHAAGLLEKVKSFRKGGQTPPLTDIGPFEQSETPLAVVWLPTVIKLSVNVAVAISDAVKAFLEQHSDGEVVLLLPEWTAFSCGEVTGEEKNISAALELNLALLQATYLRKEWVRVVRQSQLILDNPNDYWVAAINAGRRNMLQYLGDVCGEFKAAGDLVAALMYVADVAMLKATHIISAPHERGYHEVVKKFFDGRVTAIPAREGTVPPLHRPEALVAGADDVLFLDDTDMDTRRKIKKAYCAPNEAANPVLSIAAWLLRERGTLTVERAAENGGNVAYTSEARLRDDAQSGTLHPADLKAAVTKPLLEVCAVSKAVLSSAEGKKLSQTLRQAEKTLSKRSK
In words: Trypanosoma cruzi tyrosyl tRNA synthetase (TcYRS) _High Tyrosine SOP. Note: in the data most compounds retested in dose-response had high values. The note with it: 30 µM. The format is functional.

The target of assay [10] is T4, Tyrosyl-tRNA synthetase, putative (Trypanosoma cruzi (strain CL Brener)). Briefly: Trypanosoma cruzi tyrosyl tRNA synthetase (TcYRS) SOP. It is filed as functional. Conditions: 30 µM.
Assay [11] addresses Chromo domain-containing protein 1 (Saccharomyces cerevisiae (strain ATCC 204508 / S288c) (Baker's yeast)) (UniProt P32657). Briefly: ScCHD-1 Enzyme Inhibition Assay. Note: in the data most compounds retested in dose-response had high values. The format is functional. The note with it: 30 µM.

This passage reports Percent Effect results from ChEMBL document CHEMBL3988442, “University of Dundee, Small-Polar-MMV Screening Library” (2021).

For some of these results: Potency and affinity values are given separately.

Sequence of Chromo domain-containing protein 1 (Saccharomyces cerevisiae (strain ATCC 204508 / S288c) (Baker's yeast)) (P32657 whole entry, the tested form may be a part): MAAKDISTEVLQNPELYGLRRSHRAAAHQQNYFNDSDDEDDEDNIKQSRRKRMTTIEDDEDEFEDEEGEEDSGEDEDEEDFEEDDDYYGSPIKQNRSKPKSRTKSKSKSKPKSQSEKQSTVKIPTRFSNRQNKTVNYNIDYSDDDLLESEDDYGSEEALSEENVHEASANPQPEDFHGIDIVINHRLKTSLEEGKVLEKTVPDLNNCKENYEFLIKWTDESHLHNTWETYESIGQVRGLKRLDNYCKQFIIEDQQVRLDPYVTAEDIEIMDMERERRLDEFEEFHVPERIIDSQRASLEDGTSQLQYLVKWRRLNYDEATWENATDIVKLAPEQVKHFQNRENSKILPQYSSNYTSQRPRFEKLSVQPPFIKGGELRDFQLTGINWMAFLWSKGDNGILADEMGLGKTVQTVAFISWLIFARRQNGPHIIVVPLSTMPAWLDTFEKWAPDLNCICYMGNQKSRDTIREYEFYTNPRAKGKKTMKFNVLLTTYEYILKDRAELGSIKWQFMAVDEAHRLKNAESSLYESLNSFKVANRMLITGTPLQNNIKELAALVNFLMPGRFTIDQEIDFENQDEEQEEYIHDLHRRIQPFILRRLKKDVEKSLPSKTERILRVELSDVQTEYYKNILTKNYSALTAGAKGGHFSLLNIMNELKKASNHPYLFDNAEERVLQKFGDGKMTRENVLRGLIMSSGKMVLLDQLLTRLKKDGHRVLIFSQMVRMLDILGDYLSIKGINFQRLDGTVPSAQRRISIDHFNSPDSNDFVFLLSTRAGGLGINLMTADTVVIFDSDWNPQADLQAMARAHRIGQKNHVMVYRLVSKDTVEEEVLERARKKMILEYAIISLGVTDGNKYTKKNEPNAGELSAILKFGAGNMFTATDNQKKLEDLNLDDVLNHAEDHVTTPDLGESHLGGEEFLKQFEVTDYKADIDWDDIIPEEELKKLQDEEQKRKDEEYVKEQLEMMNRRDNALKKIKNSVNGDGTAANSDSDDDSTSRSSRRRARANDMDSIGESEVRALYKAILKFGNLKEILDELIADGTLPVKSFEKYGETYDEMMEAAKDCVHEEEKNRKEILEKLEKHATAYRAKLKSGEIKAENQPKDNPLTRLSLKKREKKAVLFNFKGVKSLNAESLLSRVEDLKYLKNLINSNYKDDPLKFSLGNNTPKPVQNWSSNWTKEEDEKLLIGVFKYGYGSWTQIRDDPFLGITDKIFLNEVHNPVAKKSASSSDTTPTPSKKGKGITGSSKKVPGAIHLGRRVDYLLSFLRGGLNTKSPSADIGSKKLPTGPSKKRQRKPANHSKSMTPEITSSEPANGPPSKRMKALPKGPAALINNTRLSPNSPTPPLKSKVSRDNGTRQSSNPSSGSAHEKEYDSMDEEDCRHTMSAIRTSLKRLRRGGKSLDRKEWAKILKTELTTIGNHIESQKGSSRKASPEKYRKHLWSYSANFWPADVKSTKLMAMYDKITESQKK
Sequence of Protein translocase subunit SecA (Escherichia coli (strain K12)) (P10408 whole entry): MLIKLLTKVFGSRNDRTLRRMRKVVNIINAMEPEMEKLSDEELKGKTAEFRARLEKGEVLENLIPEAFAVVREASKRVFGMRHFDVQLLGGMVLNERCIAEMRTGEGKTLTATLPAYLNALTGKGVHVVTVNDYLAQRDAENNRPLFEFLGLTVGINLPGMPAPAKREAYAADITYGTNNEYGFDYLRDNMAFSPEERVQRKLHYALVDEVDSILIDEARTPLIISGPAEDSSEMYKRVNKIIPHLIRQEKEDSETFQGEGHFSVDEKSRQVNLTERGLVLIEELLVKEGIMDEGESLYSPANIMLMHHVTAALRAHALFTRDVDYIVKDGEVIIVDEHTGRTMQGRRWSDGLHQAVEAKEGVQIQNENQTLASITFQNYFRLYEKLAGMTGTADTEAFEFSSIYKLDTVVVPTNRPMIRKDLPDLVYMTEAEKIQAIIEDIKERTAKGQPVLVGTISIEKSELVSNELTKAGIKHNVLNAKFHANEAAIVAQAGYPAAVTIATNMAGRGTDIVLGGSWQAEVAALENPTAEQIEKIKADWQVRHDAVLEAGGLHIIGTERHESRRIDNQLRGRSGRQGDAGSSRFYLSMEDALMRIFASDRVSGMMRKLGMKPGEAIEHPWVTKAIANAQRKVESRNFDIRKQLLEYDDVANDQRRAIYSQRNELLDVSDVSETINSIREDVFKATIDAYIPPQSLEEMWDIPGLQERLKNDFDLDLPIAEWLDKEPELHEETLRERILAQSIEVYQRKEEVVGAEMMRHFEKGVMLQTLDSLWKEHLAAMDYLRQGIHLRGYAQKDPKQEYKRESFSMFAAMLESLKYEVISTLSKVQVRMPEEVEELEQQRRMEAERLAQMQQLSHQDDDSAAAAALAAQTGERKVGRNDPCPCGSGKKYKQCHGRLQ
Sequence of Sialic acid-binding Ig-like lectin 9 (Homo sapiens) (Q9Y336 whole entry): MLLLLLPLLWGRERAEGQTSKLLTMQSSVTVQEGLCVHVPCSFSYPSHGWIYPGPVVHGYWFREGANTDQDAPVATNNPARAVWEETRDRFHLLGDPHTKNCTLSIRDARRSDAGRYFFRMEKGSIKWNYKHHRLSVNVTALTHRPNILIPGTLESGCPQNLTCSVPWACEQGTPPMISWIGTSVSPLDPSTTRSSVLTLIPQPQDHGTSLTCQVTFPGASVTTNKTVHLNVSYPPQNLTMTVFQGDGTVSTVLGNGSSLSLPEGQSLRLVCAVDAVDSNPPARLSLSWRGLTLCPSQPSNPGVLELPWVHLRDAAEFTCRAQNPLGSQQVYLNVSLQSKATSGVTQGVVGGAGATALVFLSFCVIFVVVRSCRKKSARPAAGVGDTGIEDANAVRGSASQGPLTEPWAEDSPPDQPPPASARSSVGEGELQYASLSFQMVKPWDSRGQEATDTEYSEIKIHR

Consider `CCNc1cc2c(nn1)CCN(C(=O)c1ccc(NC3CC3)nc1)C2`, for which the Percent Effect in [1] is -3.24%; in assay [2] it was 0%; in [3], -3.65%; in assay [4] it was 11.3%; in assay [5] it was 3.38%; in assay [6], 1.15%. Moreover, the Percent Effect was found to be 2.67% in assay [7]; 6.81% in assay [8]; 5.39% in [9]; 9.76% in assay [10]; 1.67% in assay [11].

In the case of `CC(C)c1nn(C)c(Cl)c1CNCC(O)c1cccc(F)c1` (stereo not drawn), the Percent Effect in assay [1] is -7.69%; in [2], 5.2%; in [3], -1.22%; in assay [4] it was -3.98%; in [5], 7.35%; in assay [6], -2.32%. Besides, the Percent Effect in assay [7] is 15.8%; in [8], 4.38%; in assay [9], 7.62%; in [10], 30.6%; in [11] it was -7%.

Consider `Cc1ccc(N2CCCN(C(=O)c3cc(Cl)c[nH]3)CC2)nn1`, for which the Percent Effect in [1] was -3.96%; in assay [2] it was -5.48%; in assay [3], 4.73%; in assay [4], 4.6%; in assay [5], -3.17%; in assay [6], 3.59%. Further, the Percent Effect was 9.33% in assay [7]; 2.32% in [8]; 12.5% in assay [9]; 23.5% in assay [10]; -1.25% in [11].

Consider `CC(C)(C)NC(=O)CN1CCN(C(=O)Nc2ccc(F)cc2F)CC1`, for which the Percent Effect in assay [1] was -2.23%; in assay [2], 5.48%; in assay [3] it was 8.1%; in assay [4], -2.38%; in assay [5], -8.73%; in [6], -0.399%. The Percent Effect in assay [7] is 6.76%; in assay [8], 10.3%; in assay [9], 3.12%; in assay [10], 6.17%; in [11], -2.48%.

Regarding `Fc1cccc(N2CCCC3(C2)CN(c2ncccn2)CCO3)c1` (stereo not drawn), the Percent Effect in assay [1] is -0.397%; in assay [2] it was 13%; in [3] it was 2.68%; in assay [4], -5.04%; in assay [5] it was -2.66%; in assay [6], 3.23%. The Percent Effect in [7] was 9.4%; in [8], 23.1%; in assay [9], 7.41%; in assay [10], 14.1%; in assay [11], -4.87%.

Take `O=C(CC1CCCC1)N1CCCC1c1nc(O)cc(-c2ccccn2)n1` (stereo not drawn): the Percent Effect in [1] is -6.13%; in [2], 20.3%; in assay [3] it was 1.3%; in assay [4], 16.7%; in [5], -0.395%; in assay [6], -4.41%. Also, the Percent Effect was 13.9% in assay [7]; 1.89% in [8]; 6.45% in assay [9]; 19.5% in assay [10]; -15.4% in [11].

Turning to `Cc1cccc(-n2ncc(C(=O)N3CCn4c(C)nnc4C3)c2C)c1`, the Percent Effect in [1] is -5.28%; in assay [2], 13.2%; in assay [3] it was 0.162%; in [4], -0.191%; in [5], -4.58%; in assay [6], 1.8%. Also, the Percent Effect is 5.16% in assay [7]; 12.8% in [8]; -0.493% in assay [9]; 3.7% in [10]; -0.99% in [11].

With `Cc1nc(CCNC(=O)N2CCC(Cc3cnn(C)c3)C2)cs1` (stereo not drawn), the Percent Effect was -5.52% in assay [1]; 2.63% in [2]; 9.75% in [3]; 4.12% in assay [4]; -0.682% in [5]; 116% in assay [6]. Moreover, the Percent Effect is 19.9% in [7]; -10.1% in assay [8]; 2.13% in [9]; 5.2% in assay [10]; -2.02% in [11].
